Drawing on ChEMBL document CHEMBL1157539, “Thousands of chemical starting points for antimalarial lead identification” (Nature, 2010), this text covers Inhibition for 31 compounds.

What is called Inhibition is the percentage by which the read-out fell short of the control. A lower Inhibition goes with a weak effect.

Holding throughout (format): functional
Test [1] deals with Plasmodium falciparum. The experiment in a line: GSK_TCMDC: Inhibition of Plasmodium falciparum 3D7 in whole red blood cells, using parasite LDH activity as an index of growth. Test compounds present at 2uM.
Test [2] concerns Plasmodium falciparum. The experiment in a line: GSK_TCMDC: Inhibition of Plasmodium falciparum Dd2 in whole red blood cells, using parasite LDH activity as an index of growth. Test compounds present at 2uM.
The next test relates to HepG2. As to the kind of experiment: GSK_TCMDC: Percent inhibition of human HepG2 cell line. Test compounds present at 10uM.

For `CCCCNC[C@@H](O)[C@H](Cc1ccccc1)NC(=O)c1cc(NCC)cc(N2CCCCS2(=O)=O)c1.Cl`, the figures for the Inhibition with Plasmodium falciparum [1], in the test on Plasmodium falciparum [2] and in the test on HepG2 were 99%, 98% and 11%, respectively.

As to `COc1ccc(-c2cccc(NC(=O)c3cccc(C#N)c3)c2)cc1CN1CCCN(C)CC1.O=C(O)C(F)(F)F`, the Inhibition in the test with Plasmodium falciparum [1] is recorded as 100%; with Plasmodium falciparum [2], 99%; in the test with HepG2, 22%.

As for `Cc1noc(C)c1-c1ccc2c(Nc3ccccc3C(C)(C)C)c(C(=O)NCc3ccc4c(c3)OCO4)cnc2c1.Cl`, the Inhibition in the test with Plasmodium falciparum [1] was found to be 96%; in the test on Plasmodium falciparum [2], 88%; in the test on HepG2, 37%.

For `COc1ccc(Cc2cccc(C(C(=O)NCc3cc(Cl)cc(Cl)c3)N3CCN(C)CC3)c2)cc1.O=C(O)C(F)(F)F` (stereo not drawn), the Inhibition in the test with Plasmodium falciparum [1] is 100%; in the test on Plasmodium falciparum [2] it was 24%; with HepG2 it was 8%.

`COc1ccc(-c2cccc(NC(=O)c3ccc(F)cc3)c2)cc1CNC(C)C.O=C(O)C(F)(F)F`: the Inhibition was found to be 83% with Plasmodium falciparum [1], 9% with Plasmodium falciparum [2] and 32% in the test with HepG2.

Turning to `COc1ccc2ccc(OC)c(CNCCCCCCNCc3c(OC)ccc4ccc(OC)cc34)c2c1.CS(=O)(=O)O`, the Inhibition in the test on Plasmodium falciparum [1] was found to be 100%; with Plasmodium falciparum [2] it was 32%; with HepG2, 100%.

In the case of `CCCCCCNC(=O)C1Cc2c([nH]c3cc(Cl)ccc23)C2(CCN(CCC)CC2)N1` (stereo not drawn), the values for the Inhibition with Plasmodium falciparum [1], with Plasmodium falciparum [2] and in the test on HepG2 were 92%, 18% and 8%, respectively.

On to `CCc1cc2c3c(N)nc(N)nc3ccc2n1CC`, for which the Inhibition in the test on Plasmodium falciparum [1] was 93%; in the test on Plasmodium falciparum [2], 0%; in the test with HepG2, 62%.

Consider `Cc1ccc2c(Cl)c(C(=O)N3CC(C)OC(C)C3)sc2c1` (stereo not drawn), for which the Inhibition is on record as 100% with Plasmodium falciparum [1], 98% in the test on Plasmodium falciparum [2] and 4% in the test with HepG2.

Consider `COc1ccc2ncc(F)c([C@@H](O)CN3CCC(NCc4cc5c(cn4)OCCO5)CC3)c2c1.Cl`, for which the Inhibition amounted to 100% with Plasmodium falciparum [1], 98% with Plasmodium falciparum [2] and 0% with HepG2.

For the compound `Cl.NC1=NC(c2ccccc2)N(OCc2ccccc2)C(N)=N1` (stereo not drawn), the Inhibition was determined as 96% in the test on Plasmodium falciparum [1], 21% with Plasmodium falciparum [2] and 5% in the test with HepG2.

`CCOC(=O)c1nc(-c2ccccc2)[nH]c1-n1nc(C)cc1C`: the Inhibition stood at 92% in the test with Plasmodium falciparum [1], 9% in the test with Plasmodium falciparum [2] and 7% in the test with HepG2.

For the compound `CSc1cccc(Nc2nc3ccc(S(=O)(=O)NC(C)C(C)C)cc3n2[C@H](C)C(C)(C)C)c1` (stereo partly drawn), the Inhibition in the test with Plasmodium falciparum [1] was determined as 97%; with Plasmodium falciparum [2], 98%; in the test on HepG2, 0%.

With `O=C(O)C(F)(F)F.c1cc(-c2ccc(CN3CCN(c4ccncc4)CC3)cc2)cc(-c2nc3ccccc3[nH]2)c1`, the Inhibition in the test on Plasmodium falciparum [1] stood at 100%; in the test on Plasmodium falciparum [2] it was 100%; in the test with HepG2, 61%.

Turning to `CCc1cn2c3c(cc(C(=O)N[C@@H](Cc4cccc(Cl)c4)[C@H](O)CNC4CCOCC4)cc13)N(C)S(=O)(=O)CC2.O=CO`, the Inhibition was found to be 98% with Plasmodium falciparum [1], 98% with Plasmodium falciparum [2] and 2% with HepG2.

`CO/C(=C\C=C\c1cc2cc(Cl)c(Cl)cc2[nH]1)C(=O)NCCCN1CCN(Cc2ccccc2)CC1`: the Inhibition is 94% in the test with Plasmodium falciparum [1], 65% in the test on Plasmodium falciparum [2] and 45% with HepG2.

On to `CCCCn1c(Sc2ccc(C#N)c([N+](=O)[O-])c2)nnc1-c1ccc(OC)cc1`, for which the Inhibition in the test on Plasmodium falciparum [1] stood at 93%; with Plasmodium falciparum [2], 61%; with HepG2, 12%.

For `O=C(/C=C/c1ccc2ccccc2c1)NCCCCCN1CCC(c2c[nH]c3ccccc23)CC1`, the Inhibition in the test with Plasmodium falciparum [1] is given as 90%; in the test on Plasmodium falciparum [2] it was 4%; in the test on HepG2, 18%.

For `COc1cccc(CNC(=O)NC2CCN(c3ccnc(Nc4cc(OC)c(OC)c(OC)c4)n3)C2)c1` (stereo not drawn), the Inhibition in the test on Plasmodium falciparum [1] was found to be 93%; with Plasmodium falciparum [2] it was 84%; with HepG2, 15%.

As to `O=C(Nc1ccc(-c2ccccc2)cc1)Nc1cccc(Cn2nc(Cl)c(N3CCNCC3)cc2=O)c1.O=C(O)C(F)(F)F`, the Inhibition in the test with Plasmodium falciparum [1] was 100%; in the test with Plasmodium falciparum [2], 79%; in the test on HepG2, 15%.

For the compound `CN(C)CCN(C)Cc1ccc(-c2cccc(-c3nc4ccccc4[nH]3)c2)cc1.O=C(O)C(F)(F)F`, the Inhibition in the test on Plasmodium falciparum [1] is listed as 100%; in the test on Plasmodium falciparum [2], 78%; with HepG2, 46%.

Regarding `N#Cc1cccc(-c2nc(NCc3cccc(C(F)(F)F)c3)nn2-c2cccc(C(F)(F)F)c2)c1`, the Inhibition was 94% in the test on Plasmodium falciparum [1], 88% in the test on Plasmodium falciparum [2] and 12% in the test with HepG2.

Take `Cl.N=C(NCCc1ccccc1Cl)c1ccc2ccccc2c1`: the Inhibition in the test on Plasmodium falciparum [1] is on record as 88%; with Plasmodium falciparum [2], 11%; in the test with HepG2, 25%.

Take `NC(=O)c1cccc(C(=O)Nc2cccc(-c3ccc(-c4nc5ccccc5[nH]4)s3)c2)c1`: the Inhibition stood at 95% in the test with Plasmodium falciparum [1], 69% in the test with Plasmodium falciparum [2] and 37% in the test on HepG2.

Take `CC(C)COc1ccc(Cl)cc1Cc1ccc(-c2nc3ccc(Cl)cc3[nH]2)o1`: the Inhibition in the test with Plasmodium falciparum [1] is 97%; with Plasmodium falciparum [2], 96%; in the test with HepG2, 19%.

With `COc1ccc(NC(=O)[C@H](CC(C)C)Nc2cc(C)nc(NCCc3ccccc3OC)n2)cc1.O=C(O)C(F)(F)F`, the results for the Inhibition in the test on Plasmodium falciparum [1], with Plasmodium falciparum [2] and in the test on HepG2 were 99%, 68% and 9%, respectively.

`Nc1cc(-c2ccc(Br)cc2O)nc2ccccc12`: the Inhibition in the test with Plasmodium falciparum [1] is reported as 100%; in the test on Plasmodium falciparum [2], 50%; with HepG2, 23%.

As to `COc1ccc(-c2ccc(S(=O)(=O)Nc3cc4c(cc3OC(C)C)CCN(C)CC4)cc2)cc1.Cl`, the Inhibition came to 98% in the test with Plasmodium falciparum [1], 2% in the test with Plasmodium falciparum [2] and 16% with HepG2.

For the compound `O=C(O)C(F)(F)F.O=C1CCCN1CCCNCc1ccc(-c2cccc(-c3nc4cc(C(F)(F)F)ccc4[nH]3)c2)cc1`, the Inhibition amounted to 100% in the test on Plasmodium falciparum [1], 98% with Plasmodium falciparum [2] and 14% with HepG2.

Consider `CC(=O)Nc1cccc(C(=O)Nc2cccc(-c3ccc(-c4nc5cccc(C)c5[nH]4)cc3)c2)c1`, for which the values for the Inhibition in the test with Plasmodium falciparum [1], in the test on Plasmodium falciparum [2] and in the test on HepG2 were 95%, 12% and 29%, respectively.

For `COc1ccc2c(c1C1CCN(CCCCNC(=O)c3ccc(NC(=O)c4ccc(Cl)cc4)cc3)CC1)CCCC2`, the Inhibition in the test on Plasmodium falciparum [1] came to 100%; with Plasmodium falciparum [2], 99%; in the test on HepG2 it was 19%.
